{"source": "paper PMC11006913", "test_in_all_cases": "PBM; 200 nM protein, PBS", "settings_in_all_cases": "dsDNA, one strand shown", "key": {"[1]": {"target": "HOXA7 (Homo sapiens, UniProt P31268 116-202)", "sequence (P31268 116-202)": "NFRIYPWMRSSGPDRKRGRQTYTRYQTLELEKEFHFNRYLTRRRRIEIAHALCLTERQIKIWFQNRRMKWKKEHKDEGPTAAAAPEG"}, "[2]": {"target": "PITX2 (Homo sapiens, UniProt Q99697 72-157)"}, "[3]": {"target": "HOXA7 (Homo sapiens, UniProt P31268 116-202, W177C)", "sequence (P31268 116-202 W177C)": "as the sequence (P31268 116-202) above, with W62C counted along it"}, "[4]": {"target": "PROP1 (Homo sapiens, UniProt O75360 56-141)", "sequence (O75360 56-141)": "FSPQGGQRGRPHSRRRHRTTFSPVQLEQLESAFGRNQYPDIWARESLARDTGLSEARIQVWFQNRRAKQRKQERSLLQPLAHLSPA"}, "[5]": {"target": "PROP1 (Homo sapiens, UniProt O75360 56-141, R99H)", "sequence (O75360 56-141 R99H)": "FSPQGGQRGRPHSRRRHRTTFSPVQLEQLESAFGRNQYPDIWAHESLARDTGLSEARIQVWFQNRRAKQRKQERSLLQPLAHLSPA"}, "[6]": {"target": "PROP1 (Homo sapiens, UniProt O75360 56-141, F88S)", "sequence (O75360 56-141 F88S)": "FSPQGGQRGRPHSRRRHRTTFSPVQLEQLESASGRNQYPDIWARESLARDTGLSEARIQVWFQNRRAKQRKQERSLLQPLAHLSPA"}, "[7]": {"target": "ALX1 (Homo sapiens, UniProt Q15699 118-204, L144V)", "sequence (Q15699 118-204 L144V)": "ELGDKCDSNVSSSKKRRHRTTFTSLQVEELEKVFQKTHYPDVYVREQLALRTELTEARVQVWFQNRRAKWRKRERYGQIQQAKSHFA"}, "[8]": {"target": "ALX1 (Homo sapiens, UniProt Q15699 118-204, L144R)", "sequence (Q15699 118-204 L144R)": "as the sequence (Q15699 118-204 L144V) above, with V27R counted along it"}, "[9]": {"target": "ALX1 (Homo sapiens, UniProt Q15699 118-204)", "sequence (Q15699 118-204)": "as the sequence (Q15699 118-204 L144V) above, with V27L counted along it"}, "[10]": {"target": "HOXB6 (Homo sapiens, UniProt P17509 132-218, K202E)", "sequence (P17509 132-218 K202E)": "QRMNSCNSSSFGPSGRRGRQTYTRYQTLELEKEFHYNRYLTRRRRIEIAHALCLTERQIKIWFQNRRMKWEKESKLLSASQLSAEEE"}, "[11]": {"target": "VAX1 (Homo sapiens, UniProt Q5SQQ9 86-172)", "sequence (Q5SQQ9 86-172)": "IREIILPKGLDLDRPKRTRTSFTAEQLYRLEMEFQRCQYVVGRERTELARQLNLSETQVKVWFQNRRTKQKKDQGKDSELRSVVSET"}, "[12]": {"target": "MSX2 (Homo sapiens, UniProt P35548 130-214, F161Y)", "sequence (P35548 130-214 F161Y)": "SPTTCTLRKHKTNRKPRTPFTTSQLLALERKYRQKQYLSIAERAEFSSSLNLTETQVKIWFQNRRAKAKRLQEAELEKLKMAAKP"}, "[13]": {"target": "VAX1 (Homo sapiens, UniProt Q5SQQ9 86-172, T142I)", "sequence (Q5SQQ9 86-172 T142I)": "as the sequence (Q5SQQ9 86-172) above, with T57I counted along it"}, "[14]": {"target": "VAX1 (Homo sapiens, UniProt Q5SQQ9 86-172, K157R)", "sequence (Q5SQQ9 86-172 K157R)": "as the sequence (Q5SQQ9 86-172) above, with K72R counted along it"}, "[15]": {"target": "HOXB6 (Homo sapiens, UniProt P17509 132-218)", "sequence (P17509 132-218)": "as the sequence (P17509 132-218 K202E) above, with E71K counted along it"}, "[16]": {"target": "NKX3-2 (Homo sapiens, UniProt P78367 192-278, P234S)", "sequence (P78367 192-278 P234S)": "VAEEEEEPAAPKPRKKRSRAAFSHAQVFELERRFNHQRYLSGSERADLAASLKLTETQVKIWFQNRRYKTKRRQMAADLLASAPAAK"}, "[17]": {"target": "NKX3-2 (Homo sapiens, UniProt P78367 192-278)", "sequence (P78367 192-278)": "as the sequence (P78367 192-278 P234S) above, with S43P counted along it"}, "[18]": {"target": "HOXA2 (Homo sapiens, UniProt O43364 129-215, R185T)", "sequence (O43364 129-215 R185T)": "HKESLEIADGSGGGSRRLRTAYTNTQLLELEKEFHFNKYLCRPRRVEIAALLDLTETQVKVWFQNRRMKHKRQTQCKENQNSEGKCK"}, "[19]": {"target": "T1, NKX2-6 (Homo sapiens, UniProt A6NCS4 118-204, R150C)", "T1 sequence": "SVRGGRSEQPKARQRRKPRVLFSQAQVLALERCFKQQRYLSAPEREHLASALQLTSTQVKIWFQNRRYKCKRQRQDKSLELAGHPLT"}, "[20]": {"target": "HOXA2 (Homo sapiens, UniProt O43364 129-215, R185K)", "sequence (O43364 129-215 R185K)": "as the sequence (O43364 129-215 R185T) above, with T57K counted along it"}, "[21]": {"target": "HOXA2 (Homo sapiens, UniProt O43364 129-215, Y150S)", "sequence (O43364 129-215 Y150S)": "as the sequence (O43364 129-215 R185T) above, with Y22S, T57R counted along it"}, "[22]": {"target": "HOXA2 (Homo sapiens, UniProt O43364 129-215)", "sequence (O43364 129-215)": "as the sequence (O43364 129-215 R185T) above, with T57R counted along it"}}, "data": [{"sequence": "CTGCTTCA", "values": [{"measurement": "binding signal", "setting": "[1]", "result": "8.51 upbm affinity estimate (log intensity, higher = more binding, comparable within an allelic series)"}, {"measurement": "binding signal", "setting": "[2]", "result": "7.83 upbm affinity estimate (log intensity, higher = more binding, comparable within an allelic series)"}, {"measurement": "binding signal", "setting": "[3]", "result": "8.44 upbm affinity estimate (log intensity, higher = more binding, comparable within an allelic series)"}]}, {"sequence": "CAGTGCGG", "values": [{"measurement": "binding signal", "setting": "[1]", "result": "8.54 upbm affinity estimate (log intensity, higher = more binding, comparable within an allelic series)"}, {"measurement": "binding signal", "setting": "[4]", "result": "6.84 upbm affinity estimate (log intensity, higher = more binding, comparable within an allelic series)"}, {"measurement": "binding signal", "setting": "[5]", "result": "6.82 upbm affinity estimate (log intensity, higher = more binding, comparable within an allelic series)"}, {"measurement": "binding signal", "setting": "[6]", "result": "6.73 upbm affinity estimate (log intensity, higher = more binding, comparable within an allelic series)"}, {"measurement": "binding signal", "setting": "[3]", "result": "8.37 upbm affinity estimate (log intensity, higher = more binding, comparable within an allelic series)"}]}, {"sequence": "CCAAGCCA", "values": [{"measurement": "binding signal", "setting": "[1]", "result": "8.43 upbm affinity estimate (log intensity, higher = more binding, comparable within an allelic series)"}, {"measurement": "binding signal", "setting": "[7]", "result": "6.51 upbm affinity estimate (log intensity, higher = more binding, comparable within an allelic series)"}, {"measurement": "binding signal", "setting": "[8]", "result": "6.6 upbm affinity estimate (log intensity, higher = more binding, comparable within an allelic series)"}, {"measurement": "binding signal", "setting": "[3]", "result": "8.54 upbm affinity estimate (log intensity, higher = more binding, comparable within an allelic series)"}, {"measurement": "binding signal", "setting": "[9]", "result": "6.46 upbm affinity estimate (log intensity, higher = more binding, comparable within an allelic series)"}]}, {"sequence": "AATTACCC", "values": [{"measurement": "binding signal", "setting": "[1]", "result": "11.4 upbm affinity estimate (log intensity, higher = more binding, comparable within an allelic series)"}, {"measurement": "binding signal", "setting": "[10]", "result": "9.85 upbm affinity estimate (log intensity, higher = more binding, comparable within an allelic series)"}, {"measurement": "binding signal", "setting": "[11]", "result": "12.7 upbm affinity estimate (log intensity, higher = more binding, comparable within an allelic series)"}, {"measurement": "binding signal", "setting": "[12]", "result": "13 upbm affinity estimate (log intensity, higher = more binding, comparable within an allelic series)"}, {"measurement": "binding signal", "setting": "[13]", "result": "12.5 upbm affinity estimate (log intensity, higher = more binding, comparable within an allelic series)"}, {"measurement": "binding signal", "setting": "[3]", "result": "8.89 upbm affinity estimate (log intensity, higher = more binding, comparable within an allelic series)"}, {"measurement": "binding signal", "setting": "[14]", "result": "12.6 upbm affinity estimate (log intensity, higher = more binding, comparable within an allelic series)"}, {"measurement": "binding signal", "setting": "[15]", "result": "11.7 upbm affinity estimate (log intensity, higher = more binding, comparable within an allelic series)"}]}, {"sequence": "CGTCGCCC", "values": [{"measurement": "binding signal", "setting": "[1]", "result": "8.61 upbm affinity estimate (log intensity, higher = more binding, comparable within an allelic series)"}, {"measurement": "binding signal", "setting": "[7]", "result": "6.4 upbm affinity estimate (log intensity, higher = more binding, comparable within an allelic series)"}, {"measurement": "binding signal", "setting": "[8]", "result": "6.34 upbm affinity estimate (log intensity, higher = more binding, comparable within an allelic series)"}, {"measurement": "binding signal", "setting": "[3]", "result": "8.42 upbm affinity estimate (log intensity, higher = more binding, comparable within an allelic series)"}, {"measurement": "binding signal", "setting": "[9]", "result": "6.57 upbm affinity estimate (log intensity, higher = more binding, comparable within an allelic series)"}]}, {"sequence": "CGGCGTTC", "values": [{"measurement": "binding signal", "setting": "[1]", "result": "8.31 upbm affinity estimate (log intensity, higher = more binding, comparable within an allelic series)"}, {"measurement": "binding signal", "setting": "[7]", "result": "6.29 upbm affinity estimate (log intensity, higher = more binding, comparable within an allelic series)"}, {"measurement": "binding signal", "setting": "[8]", "result": "6.24 upbm affinity estimate (log intensity, higher = more binding, comparable within an allelic series)"}, {"measurement": "binding signal", "setting": "[3]", "result": "8.26 upbm affinity estimate (log intensity, higher = more binding, comparable within an allelic series)"}, {"measurement": "binding signal", "setting": "[16]", "result": "10.4 upbm affinity estimate (log intensity, higher = more binding, comparable within an allelic series)"}, {"measurement": "binding signal", "setting": "[9]", "result": "6.31 upbm affinity estimate (log intensity, higher = more binding, comparable within an allelic series)"}, {"measurement": "binding signal", "setting": "[17]", "result": "10.4 upbm affinity estimate (log intensity, higher = more binding, comparable within an allelic series)"}]}, {"sequence": "CCAGCTGG", "values": [{"measurement": "binding signal", "setting": "[1]", "result": "8.23 upbm affinity estimate (log intensity, higher = more binding, comparable within an allelic series)"}, {"measurement": "binding signal", "setting": "[18]", "result": "7.34 upbm affinity estimate (log intensity, higher = more binding, comparable within an allelic series)"}, {"measurement": "binding signal", "setting": "[19]", "result": "9.68 upbm affinity estimate (log intensity, higher = more binding, comparable within an allelic series)"}, {"measurement": "binding signal", "setting": "[20]", "result": "10.4 upbm affinity estimate (log intensity, higher = more binding, comparable within an allelic series)"}, {"measurement": "binding signal", "setting": "[21]", "result": "10.5 upbm affinity estimate (log intensity, higher = more binding, comparable within an allelic series)"}, {"measurement": "binding signal", "setting": "[3]", "result": "8.36 upbm affinity estimate (log intensity, higher = more binding, comparable within an allelic series)"}, {"measurement": "binding signal", "setting": "[22]", "result": "7.34 upbm affinity estimate (log intensity, higher = more binding, comparable within an allelic series)"}]}]}
